The list is not random: actives were taken first. Their share in the collection is about 0.24%.
mcGAS inh = mouse cGAS inhibition by luminescence | Q8C6L5 | recombinant cGAS, Kinase-Glo ATP depletion luminescence | inhibition, % at 12.5 µM | actives 0.15% (n = 160,000) | AID 1259399
NPYLR7 ag = activates Aedes aegypti NPYLR7 receptor; actives 0.15% (n = 270,000); activation, % at 10 µM; HEK293T NPYLR7/Galpha15, GCaMP6s calcium fluorescence; AID 1259423; in the data active = activation above about 40%
hcGAS lum = blocks human cGAS activity; actives 0.081% (n = 290,000); Q8N884; inhibition, % at 12.5 µM; AID 1259398; recombinant h-cGAS, ATP depletion, Kinase-Glo luminescence
Each line names hits and unclear results; the compound was inactive in the other large screens; ! = repeats disagree. Rule as the data show it, unless noted: active = inhibition above about 40%; inactive = the rest.

O=C(Nc1ccc(Cl)c([N+](=O)[O-])c1)c1cccn(Cc2ccccc2)c1=O	none (no result: mcGAS inh)
O=[N+]([O-])c1cc([As](=O)(O)O)ccc1O	hcGAS lum 83! (no result: mcGAS inh)
O=c1c2ccccc2nc(CCl)n1-c1ccc(F)cc1	mcGAS inh 48
O=c1c2c3c(sc2nc(SCCS(=O)(=O)F)n1-c1ccccc1)CCCC3	none
O=[N+]([O-])c1cc(O)c(O)c([N+](=O)[O-])c1	none
CCCCC1(CCCC)C(=O)NC(=Nc2ccc(C)cc2)NC1=O	none (no result: mcGAS inh)
CCC(C)NC(=O)CN1C(=O)CSC(c2ccc(OC)c(OC)c2)c2c(C(C)(C)C)nn(C)c21 (stereo unspecified)	none
CCOC(=O)CCC(=O)N1CCN(CCOC(c2ccccc2)c2ccc(F)c(F)c2)CC1 (stereo unspecified)	none
CN(C)C(=O)c1ccc(-c2cccc3c2CCNC3)o1	none (no result: mcGAS inh)
CC1(C)CC(=O)C2=C(C1)OC(=N)C(C(=O)OC(C)(C)C)C21C(=O)Nc2ccc(Br)cc21 (stereo unspecified)	none
O=[N+]([O-])c1ccc(O)c([N+](=O)[O-])c1	hcGAS lum 72 (no result: mcGAS inh)
O=S(=O)(c1cccc(Br)c1)N1CCN(CCOC(c2ccccc2)c2ccc(F)c(F)c2)CC1 (stereo unspecified)	none
O=[N+]([O-])c1ccc(O)c(Cl)c1	none (no result: mcGAS inh)
O=C1NC(=O)N(c2ccc(Cl)cc2)C(=O)/C1=C/c1ccc([N+](=O)[O-])o1	mcGAS inh 47
Nc1c2c(nc3sc4c(c13)CCCC4)CCCCC2	NPYLR7 ag 42
Cc1ccc(/C=C2\C(=O)NC(=O)N(c3ccc(Cl)cc3)C2=O)o1	none
COCc1nc(-c2cccc(CN3CCN(C(=O)Cc4ccccc4OC)CC3)c2)no1	none
O=[N+]([O-])c1ccc(Cl)c2nonc12	NPYLR7 ag 139
O=[N+]([O-])c1cc(Cl)ccc1Cl	none
CCC(NC)c1nc2ccccc2c(=O)n1-c1ccc(F)cc1 (stereo unspecified)	none (no result: mcGAS inh)

Assay outcomes: PubChem, Fisher Drug Discovery Resource Center
